Measurements taken from PubChem BioAssay (Tox21).
Several values for one entry are separate records, joined by “and”; a condition that tells them apart may be missing. Equal values may be shown once. Records with an inconclusive call do not appear. Where a call stands in place of a potency, no number is given. The source holds several records for some structures; these can differ, active in one and inactive in another. Activity calls are given as the source filed them. Unless noted, calls follow the shape of the dose curve; as a rule, active = well fitted curve in the direction sought with a large enough effect in the repeat runs; inconclusive = weak or mixed curves; inactive = no such curve, though single readings can be large; an effect the other way counts as inactive or inconclusive.

Tests used:
[1] = qHTS assay to identify small molecule agonists of the sonic hedgehog signaling (Shh) pathway (AID 1259368; calls by dose curve;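 also: NIH/3T3-derived 3T3Gli1-Luc cells carrying a stable Gli1-driven firefly luciferase reporter; series mostly up to about 92 µM; nearly all actives have a fitted effect of over 15% in size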)
Outline: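 Cells of a mouse NIH/3T3 clone stably expressing luciferase under the Gli1 transcriptional response element are exposed to test chemicals for 24 hr at 37 C. Pathway activation is detected as a rise in luminescence.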

[2] = qHTS assay to identify small molecule antagonists of the sonic hedgehog signaling (Shh) pathway (AID 1259369; calls by dose curve; also: nearly all actives have a fitted effect of over 45% in size; also: potency is read from the fitted curve at half-maximal effect)
Outline: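 Cells are plated and held 4hr at 37 C, compounds (DMSO) are pinned in, conditioned medium is added to stimulate the pathway, and after 24hr luciferase reagent is added for 30min before luminescence is read.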

[3] = molecular target: Estrogen receptor beta (Homo sapiens) (UniProt Q92731); experiment: qHTS assay to identify small molecule agonists of the estrogen receptor beta (ER-beta) signaling pathway (AID 1259377; active = well fitted activation curve with a large enough effect in the signal ratio in the repeat runs, not every such curve was filed as active; the % refers to the signal ratio)
Chain of Estrogen receptor beta (Homo sapiens) (Q92731 whole entry, looked up): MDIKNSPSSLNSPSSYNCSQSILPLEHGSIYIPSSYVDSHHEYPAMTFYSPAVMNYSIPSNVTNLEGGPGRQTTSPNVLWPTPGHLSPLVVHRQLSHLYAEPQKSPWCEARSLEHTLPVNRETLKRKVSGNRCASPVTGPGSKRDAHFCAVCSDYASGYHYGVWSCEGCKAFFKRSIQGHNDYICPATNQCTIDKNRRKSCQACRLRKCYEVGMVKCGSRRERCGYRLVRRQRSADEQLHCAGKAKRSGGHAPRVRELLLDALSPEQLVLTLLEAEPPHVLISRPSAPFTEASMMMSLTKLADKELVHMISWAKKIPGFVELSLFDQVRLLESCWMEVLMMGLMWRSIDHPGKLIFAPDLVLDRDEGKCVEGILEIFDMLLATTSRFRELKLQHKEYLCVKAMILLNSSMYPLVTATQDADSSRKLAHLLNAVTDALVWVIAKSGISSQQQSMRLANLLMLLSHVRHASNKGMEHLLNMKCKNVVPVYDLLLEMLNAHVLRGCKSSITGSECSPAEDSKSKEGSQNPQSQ
Outline: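 Beta-lactamase reporter readout: fluorescence of LiveBLAzer B/G FRET substrate after 2 h at room temperature, following 16 h compound treatment of ER-beta-UAS-bla HEK293T cells at 37C in 2% charcoal-stripped FBS medium.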

[4] = molecular target: Estrogen receptor beta (Homo sapiens) (UniProt Q92731); experiment: qHTS assay to identify small molecule antagonists of the estrogen receptor beta (ER-beta) signaling pathway (AID 1259378; active = well fitted inhibition curve with a large enough effect in the signal ratio in the repeat runs, not every such curve was filed as active; the % refers to the signal ratio; also: potency is read from the fitted curve at half-maximal effect)
Outline: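 ER-beta-UAS-bla HEK293T cells in 2% charcoal-stripped FBS medium treated with compound plus 1nM final 17-beta-estradiol for 16 hr at 37C. Beta-lactamase reporter read by FRET substrate fluorescence after 2 hours at room temperature.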

[5] = qHTS assay to identify small molecule agonists of the androgen receptor (AR) signaling pathway in the presence of an antagonist - cell viability counter screen (AID 1259379); also: nearly all actives have a fitted effect of over 25% in size; also: potency is read from the fitted curve at half-maximal effect
Outline: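 Cytotoxicity is assessed by CellTiter-Fluor in MDA-kb2 cells carrying an MMTV-driven luciferase reporter. Cells receive 3.0uM nilutamide plus compounds at 15 concentrations and incubate 16 hr at 37C without CO2 before fluorescence reading.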

[6] = qHTS assay to identify small molecule agonists of the estrogen receptor beta (ER-beta) signaling pathway - cell viability counter screen (AID 1259380); also: nearly all actives have a fitted effect of over 30% in size; also: potency is read from the fitted curve at half-maximal effect
Outline: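 Cytotoxicity is measured in parallel with the reporter screen: after 16 hr compound exposure at 37C and a 2 hr LiveBLAzer step, CellTiter-Glo is added to the same ER-beta-UAS-bla HEK293T wells and luminescence read after 30 min.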

[7] = qHTS assay to identify small molecule antagonists of the estrogen receptor beta (ER-beta) signaling pathway - cell viability counter screen (AID 1259382); also: nearly all actives have a fitted effect of over 55% in size; also: potency is read from the fitted curve at half-maximal effect
Outline: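 Cytotoxicity counter screen multiplexed with the beta-lactamase antagonist assay: GripTite HEK293T ER-beta-bla cells were treated 16 hr with test chemicals in the presence of 1nM 17-beta-estradiol, and viability was measured by CellTiter-Glo.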

[8] = qHTS assay to identify small molecule agonists or antagonists of the thyroid stimulating hormone receptor (TSHR) signaling pathway - wild type cell line counter screen (AID 1259384; calls by dose curve)
Outline: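 Wild-type Hek293 cells, 800/well, 18 h at 37C, then compound with Ro20-1724 for 30 min RT. cAMP by HTRF (cAMP-d2/anti-cAMP cryptate), 1 h RT, fluorescence read. 15 concentrations, triplicates.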

[9] = molecular target: Thyrotropin receptor (Homo sapiens) (UniProt P16473); experiment: qHTS assay to identify small molecule antagonists of the thyroid stimulating hormone receptor (TSHR) signaling pathway (AID 1259385; calls by dose curve; also: nearly all actives have a fitted effect of over 20% in size)
Chain of Thyrotropin receptor (Homo sapiens) (P16473 whole entry, looked up): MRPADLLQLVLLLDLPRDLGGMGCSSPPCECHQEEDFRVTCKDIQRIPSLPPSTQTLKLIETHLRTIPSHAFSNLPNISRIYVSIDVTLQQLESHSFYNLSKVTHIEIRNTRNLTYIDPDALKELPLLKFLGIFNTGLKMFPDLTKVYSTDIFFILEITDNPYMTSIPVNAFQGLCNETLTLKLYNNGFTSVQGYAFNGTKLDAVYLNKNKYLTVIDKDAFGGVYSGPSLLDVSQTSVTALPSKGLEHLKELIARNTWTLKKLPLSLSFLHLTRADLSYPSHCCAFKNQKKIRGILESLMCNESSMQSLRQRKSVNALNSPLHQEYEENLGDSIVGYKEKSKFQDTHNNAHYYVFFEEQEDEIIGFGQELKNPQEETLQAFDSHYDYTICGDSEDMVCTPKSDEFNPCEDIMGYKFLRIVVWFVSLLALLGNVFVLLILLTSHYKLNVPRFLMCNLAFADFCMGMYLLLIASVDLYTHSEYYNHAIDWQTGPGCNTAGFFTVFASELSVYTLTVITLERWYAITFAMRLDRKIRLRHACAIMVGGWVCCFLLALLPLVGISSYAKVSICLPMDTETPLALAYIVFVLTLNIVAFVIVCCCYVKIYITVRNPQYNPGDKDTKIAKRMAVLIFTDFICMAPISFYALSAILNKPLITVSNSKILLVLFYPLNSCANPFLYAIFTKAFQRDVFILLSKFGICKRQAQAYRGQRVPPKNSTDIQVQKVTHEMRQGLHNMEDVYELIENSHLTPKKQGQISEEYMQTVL
Outline: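 TSHR-HEK293 cells (800/well) plated 18 h, then compounds with Ro20-1724 and TSH at 1.5 ng/mL final, 30 min at room temperature. cAMP quantified by HTRF (cAMP-d2/anti-cAMP-cryptate, 1 h); 15 concentrations in triplicate.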

[10] = qHTS assay to identify small molecule agonists of the estrogen receptor alpha (ER-alpha) signaling pathway in the presence of an antagonist - cell viability counter screen (AID 1259386);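 also: series mostly up to about 92 µM; cells exposed to compounds for 22 h at 37 °C before the viability read; nearly all actives have a fitted effect of over 30% in size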
Outline: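 Cytotoxicity was measured in parallel with the ERE-luciferase agonist screen, in the same wells. The cells were VM7Luc4E2, which endogenously express ER-alpha, and treatment was with compounds plus 10.0nM ICI-182,780 for 22hr.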

[11] = molecular target: Progesterone receptor (Homo sapiens) (UniProt P06401); experiment: qHTS assay to identify small molecule agonists of the progesterone receptor (PR) signaling pathway (AID 1346784; calls by dose curve; also: nearly all actives have a fitted effect of over 30% in size)
Chain of Progesterone receptor (Homo sapiens) (P06401 whole entry, looked up): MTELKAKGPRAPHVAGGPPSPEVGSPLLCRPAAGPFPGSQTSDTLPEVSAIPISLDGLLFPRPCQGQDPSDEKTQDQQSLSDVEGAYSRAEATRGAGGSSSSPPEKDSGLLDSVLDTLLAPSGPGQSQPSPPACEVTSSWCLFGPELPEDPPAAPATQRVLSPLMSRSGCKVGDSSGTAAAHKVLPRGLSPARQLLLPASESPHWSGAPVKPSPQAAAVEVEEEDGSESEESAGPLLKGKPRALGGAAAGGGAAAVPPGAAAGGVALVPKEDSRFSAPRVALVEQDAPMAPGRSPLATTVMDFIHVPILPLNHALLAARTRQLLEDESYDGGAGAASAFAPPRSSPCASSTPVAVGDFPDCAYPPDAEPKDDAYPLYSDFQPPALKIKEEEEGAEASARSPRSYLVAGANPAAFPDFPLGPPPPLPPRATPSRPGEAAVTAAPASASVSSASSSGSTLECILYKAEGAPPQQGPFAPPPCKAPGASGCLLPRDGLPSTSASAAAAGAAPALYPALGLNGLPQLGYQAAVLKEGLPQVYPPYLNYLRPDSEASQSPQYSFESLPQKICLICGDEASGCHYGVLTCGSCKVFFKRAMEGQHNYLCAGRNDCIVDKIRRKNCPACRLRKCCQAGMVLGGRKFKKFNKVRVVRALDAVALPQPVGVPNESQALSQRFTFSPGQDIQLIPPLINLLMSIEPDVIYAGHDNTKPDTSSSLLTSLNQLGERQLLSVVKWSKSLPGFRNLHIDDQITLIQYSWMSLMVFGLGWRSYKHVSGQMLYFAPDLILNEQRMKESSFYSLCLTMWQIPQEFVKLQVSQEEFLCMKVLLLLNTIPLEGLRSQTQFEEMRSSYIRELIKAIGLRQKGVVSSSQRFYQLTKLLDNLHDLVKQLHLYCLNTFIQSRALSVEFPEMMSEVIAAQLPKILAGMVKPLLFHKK
Outline: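 HEK 293T PR-UAS-bla reporter cells, 2% charcoal-stripped FBS; 6 hr settle at 37C/5% CO2, compound (DMSO) 16 hr, LiveBLAzer B/G FRET substrate 2 hr RT, fluorescence intensity read.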

[12] = molecular target: Progesterone receptor (Homo sapiens) (UniProt P06401); experiment: qHTS assay to identify small molecule antagonists of the progesterone receptor (PR) signaling pathway (AID 1346795; active = well fitted inhibition curve with a large enough effect in the signal ratio in the repeat runs, not every such curve was filed as active; the % refers to the signal ratio)
Outline: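 Beta-lactamase reporter, HEK293T PR-UAS-bla line; 2% charcoal-stripped FBS; 6 hr pre-incubation, 37C/5% CO2. Compound + R5020 1 nM final, 16 hr. LiveBLAzer B/G FRET substrate, 2 hr RT; fluorescence intensity read.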

[13] = qHTS assay to identify small molecule antagonists of the progesterone receptor (PR) signaling pathway - cell viability counter screen (AID 1346798); also: nearly all actives have a fitted effect of over 50% in size; also: potency is read from the fitted curve at half-maximal effect
Outline: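 Luminescence readout (CellTiter-Glo, 30 min, RT) of viability in PR-UAS-bla HEK293T cells exposed to compound and R5020 agonist for 16 hr at 37C, 5% CO2; run in the same wells as the beta-lactamase reporter read.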

[14] = qHTS assay to identify small molecule agonists of the progesterone receptor (PR) signaling pathway - cell viability counter screen (AID 1346799; calls by dose curve; also: nearly all actives have a fitted effect of over 45% in size; also: potency is read from the fitted curve at half-maximal effect)
Outline: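 HEK293T PR-UAS-bla, 3,000 cells/well, 2% charcoal-stripped FBS; 6 h settle, compound 16 h at 37C/5% CO2; LiveBLAzer 2 h RT, then CellTiter-Glo 30 min RT, luminescence read.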

[15] = qHTS assay to identify small molecule antagonists of the TGF-beta/Smad signaling pathway - cell viability counter screen (AID 1346824); also: nearly all actives have a fitted effect of over 50% in size
Outline: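 SBE-bla HEK 293T cells, incubated overnight, then compound plus 0.25 ng/mL TGF-beta1 (stock added) for 5 hr at 37 C. Viability was read in the same wells by CellTiter-Glo luminescence after 30 min at room temperature.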

[16] = qHTS assay to identify small molecule agonists of the TGF-beta/Smad signaling pathway - cell viability counter screen (AID 1346829); also: top concentration of the series differs between compounds; nearly all actives have a fitted effect of over 45% in size
Outline: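 HEK 293T SBE-bla line, 5 hr compound exposure at 37 C, multiplexed CellTiter-Glo viability read by luminescence.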

[17] = qHTS assay to identify small molecule agonists of the TGF-beta/Smad signaling pathway (AID 1346859; active = well fitted activation curve with a large enough effect in the signal ratio in the repeat runs, not every such curve was filed as active; the % refers to the signal ratio; also: series mostly up to about 77 µM)
Outline: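 Read-out: fluorescence at 460 and 530 nm (405 nm excitation) after a 2 hr room-temperature incubation with beta-lactamase FRET substrate. SBE-bla HEK 293T cells had been treated with test compounds for 5 hr at 37 C.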

[18] = molecular target: Thyrotropin-releasing hormone receptor (Homo sapiens) (UniProt P34981); experiment: qHTS assay to identify small molecule antagonists of the thyrotropin-releasing hormone receptor (TRHR) signaling pathway (AID 1346877; active = well fitted inhibition curve with a large enough effect in the repeat runs, not every such curve was filed as active; also: series mostly up to about 51 µM)
Chain of Thyrotropin-releasing hormone receptor (Homo sapiens) (P34981 whole entry, looked up): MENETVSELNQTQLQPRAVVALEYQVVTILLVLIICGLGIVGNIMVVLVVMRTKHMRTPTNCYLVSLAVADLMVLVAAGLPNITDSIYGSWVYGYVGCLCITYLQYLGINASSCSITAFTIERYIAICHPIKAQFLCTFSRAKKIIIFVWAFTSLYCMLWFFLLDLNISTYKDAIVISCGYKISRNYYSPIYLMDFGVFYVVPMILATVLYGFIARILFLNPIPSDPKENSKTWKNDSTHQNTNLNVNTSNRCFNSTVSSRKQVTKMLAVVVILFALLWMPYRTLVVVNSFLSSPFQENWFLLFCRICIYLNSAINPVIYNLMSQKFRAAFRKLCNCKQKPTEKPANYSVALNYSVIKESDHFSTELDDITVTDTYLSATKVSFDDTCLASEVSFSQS
Outline: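 Antagonism is measured as suppression of the calcium response to 1 nM TRH in TRHR-HEK293 cells that have been dye-loaded for 2 h at 37 °C after overnight plating. Each compound is tested at 15 concentrations in triplicate.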

[19] = molecular target: Estrogen receptor (Homo sapiens) (UniProt P03372); experiment: qHTS assay to identify small molecule agonists of the estrogen receptor alpha (ER-alpha) signaling pathway in the presence of an antagonist (AID 1259383; calls by dose curve; also: top concentration of the series differs between compounds; nearly all actives have a fitted effect of over 15% in size)
Chain of Estrogen receptor (Homo sapiens) (P03372 whole entry, looked up): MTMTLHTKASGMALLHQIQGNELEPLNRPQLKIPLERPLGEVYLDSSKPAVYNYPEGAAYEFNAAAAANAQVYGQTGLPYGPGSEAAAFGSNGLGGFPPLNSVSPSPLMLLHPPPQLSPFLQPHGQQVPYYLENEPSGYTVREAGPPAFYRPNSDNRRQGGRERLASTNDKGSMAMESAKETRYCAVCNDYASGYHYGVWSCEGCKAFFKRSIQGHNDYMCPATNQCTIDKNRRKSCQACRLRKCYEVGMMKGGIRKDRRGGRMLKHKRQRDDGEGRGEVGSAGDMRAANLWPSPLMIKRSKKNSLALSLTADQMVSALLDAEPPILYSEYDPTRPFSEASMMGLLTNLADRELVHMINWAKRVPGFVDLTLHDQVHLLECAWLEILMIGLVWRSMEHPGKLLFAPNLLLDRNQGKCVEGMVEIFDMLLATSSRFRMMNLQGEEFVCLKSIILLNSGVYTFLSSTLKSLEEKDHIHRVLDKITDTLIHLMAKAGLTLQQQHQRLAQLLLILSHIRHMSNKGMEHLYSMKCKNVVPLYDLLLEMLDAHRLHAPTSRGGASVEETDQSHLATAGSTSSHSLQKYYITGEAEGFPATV
Outline: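 Agonist-mode confirmation in the presence of the ER antagonist ICI-182,780 at 10.0nM final. Breast-derived VM7Luc4E2 reporter cells were exposed to compounds for 22hr, and ERE-driven luciferase was quantified by luminescence.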

[20] = molecular target: Androgen receptor (Homo sapiens) (UniProt P10275); experiment: qHTS assay to identify small molecule agonists of the androgen receptor (AR) signaling pathway in the presence of an antagonist (AID 1259381; calls by dose curve; also: nearly all actives have a fitted effect of over 15% in size)
Chain of Androgen receptor (Homo sapiens) (P10275 whole entry, looked up): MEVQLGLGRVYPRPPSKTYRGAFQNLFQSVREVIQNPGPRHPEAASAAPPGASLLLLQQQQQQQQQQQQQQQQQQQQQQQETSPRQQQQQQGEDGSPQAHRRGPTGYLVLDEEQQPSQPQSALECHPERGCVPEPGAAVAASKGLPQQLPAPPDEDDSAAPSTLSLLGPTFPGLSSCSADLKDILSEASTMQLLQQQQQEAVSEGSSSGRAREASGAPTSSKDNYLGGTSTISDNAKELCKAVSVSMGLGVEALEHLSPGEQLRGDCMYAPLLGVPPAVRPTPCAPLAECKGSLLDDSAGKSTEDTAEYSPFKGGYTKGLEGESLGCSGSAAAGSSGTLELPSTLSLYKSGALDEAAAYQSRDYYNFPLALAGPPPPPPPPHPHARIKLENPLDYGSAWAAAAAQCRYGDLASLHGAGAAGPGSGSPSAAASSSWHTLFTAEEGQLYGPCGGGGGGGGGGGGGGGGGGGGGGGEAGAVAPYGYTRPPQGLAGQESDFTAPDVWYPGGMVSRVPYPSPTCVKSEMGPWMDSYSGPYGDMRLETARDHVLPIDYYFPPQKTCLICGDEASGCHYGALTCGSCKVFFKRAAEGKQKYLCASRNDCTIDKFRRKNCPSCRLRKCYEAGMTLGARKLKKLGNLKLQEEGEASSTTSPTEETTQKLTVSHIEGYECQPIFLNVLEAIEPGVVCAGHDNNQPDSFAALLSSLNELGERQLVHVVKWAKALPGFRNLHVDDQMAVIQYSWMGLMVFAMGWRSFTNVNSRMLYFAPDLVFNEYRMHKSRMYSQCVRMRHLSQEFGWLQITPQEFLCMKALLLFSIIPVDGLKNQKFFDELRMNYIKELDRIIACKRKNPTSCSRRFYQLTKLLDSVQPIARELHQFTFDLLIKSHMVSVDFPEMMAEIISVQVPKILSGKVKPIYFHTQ
Outline: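 Agonist-mode confirmation screen: human MDA-kb2 cells stably expressing luciferase under an MMTV promoter bearing AR and GR response elements, co-treated with 3.0uM nilutamide (final). Luminescence measured after 16hr compound incubation.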

SMILES | Potency [1] | Potency [2] | Potency [3] | Potency [4] | Potency [5] | Potency [6] | Potency [7] | outcome [8] | Potency [9] | Potency [10] | Potency [11] | Potency [12] | Potency [13] | Potency [14] | Potency [15] | Potency [16] | outcome [17] | Potency [18] | Potency [19] | outcome [20]
CCC(C)c1ccccc1O (centres undefined) | inactive | inactive | inactive | inactive | inactive | inactive | inactive | inactive | inactive | inactive | inactive | inactive | inactive | inactive | inactive | inactive | inactive | inactive | – | –
CCCCC(CC)COP(=O)(OCC(CC)CCCC)OCC(CC)CCCC (centres undefined) | inactive | inactive | inactive | inactive | inactive | inactive | inactive | inactive | inactive | inactive | – | – | – | inactive | inactive | inactive | inactive | inactive | – | –
CCCCc1oc2ccccc2c1C(=O)c1cc(I)c(OCCN(CC)CC)c(I)c1 | inactive | 43.6 µM (active) and inactive | inactive | 21.9 µM (active) and 26.6 µM (active) | 43.6 µM (active) and 33.5 µM (active) | 19.5 µM (active) and 29.8 µM (active) | 19.5 µM (active) and 26.6 µM (active) | inactive | inactive | inactive | inactive | – | 24.5 µM (active) and 11.9 µM (active) | 19.5 µM (active) and 13.3 µM (active) | inactive | – | inactive | inactive | inactive | –
c1ccncc1 | inactive | inactive | inactive | inactive | inactive | inactive | inactive | inactive | inactive | inactive | inactive | – | – | inactive | inactive | inactive | – | inactive | inactive | –
Cc1[nH]c(=O)c(C#N)cc1-c1ccncc1 | inactive | inactive | inactive | inactive | inactive | inactive | inactive | inactive | inactive | inactive | – | – | – | 2.73 µM (active) and inactive | inactive | inactive | – | inactive | inactive | –
CCCCC(CC)COCC1CO1 (centres undefined) | inactive | inactive | inactive | inactive | inactive | inactive | inactive | inactive | inactive | inactive | – | – | inactive | inactive | inactive | inactive | – | inactive | inactive | –
C/C=C/C(=O)O | inactive | inactive | inactive | inactive | inactive | inactive | inactive | inactive | inactive | inactive | inactive | – | inactive | inactive | inactive | inactive | inactive | inactive | – | –
c1ccc2cc(Nc3ccc(Nc4ccc5ccccc5c4)cc3)ccc2c1 | inactive | inactive | inactive | inactive | – | inactive | inactive | – | – | inactive | inactive | inactive | inactive | inactive | inactive | inactive | – | inactive | – | inactive
